Assay [1] concerns the target Carboxy-terminal domain RNA polymerase II polypeptide A small phosphatase 1 (Homo sapiens) (UniProt Q9GZU7). As to the kind of experiment: SCP1 melting temperature change from compounds – biophysical, differential scanning fluorimetry, orthogonal assay for Scp-1 inhibitor project, confirmation (AID 540329;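 active means substances whose mean melting-temperature shift, as a percentage of the reference inhibitor's shift, reaches about 5.3%, limit read from the data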;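 further: 0% = Tm of DMSO wells and 100% = Tm with sodium orthovanadate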). The following applies: Recombinant SCP1, Sypro Orange thermal shift Tm; at 40 µM; stronger effect = higher value.

Assay [2] deals with PEG-3 (UniProt Q6IN02). Kind of assay: inhibition of PEG-3 promoter-driven reporter – cell-based, HeLa, luciferase, CREF/GAPDH counter-screen panel, dose response (AID 624167). The note with it: HeLa PEG-Prom luciferase reporter, overnight, CREF/GAPDH counter-screens; run 1, dose range 1, at 100 µM (top of the series).
Sequence of PEG-3 (Q6IN02 whole entry, looked up): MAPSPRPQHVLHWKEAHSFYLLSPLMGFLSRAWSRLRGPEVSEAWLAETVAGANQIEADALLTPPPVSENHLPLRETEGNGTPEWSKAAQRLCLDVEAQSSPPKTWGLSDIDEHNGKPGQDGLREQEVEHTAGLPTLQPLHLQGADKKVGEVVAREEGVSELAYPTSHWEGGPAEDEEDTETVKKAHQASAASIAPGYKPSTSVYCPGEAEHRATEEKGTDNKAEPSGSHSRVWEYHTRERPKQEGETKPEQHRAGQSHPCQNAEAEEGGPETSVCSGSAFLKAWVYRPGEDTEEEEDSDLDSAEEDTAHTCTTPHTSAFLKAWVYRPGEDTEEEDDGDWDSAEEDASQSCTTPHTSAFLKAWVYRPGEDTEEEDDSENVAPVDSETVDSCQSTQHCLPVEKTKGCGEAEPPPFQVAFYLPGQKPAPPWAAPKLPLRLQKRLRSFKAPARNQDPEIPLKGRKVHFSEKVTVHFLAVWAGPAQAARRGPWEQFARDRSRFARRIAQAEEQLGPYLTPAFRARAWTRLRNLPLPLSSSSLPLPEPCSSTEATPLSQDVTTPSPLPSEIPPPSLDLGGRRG
Assay [3] concerns the target PEG-3 (UniProt Q6IN02). The description is as above. The note with it: HeLa PEG-Prom luciferase reporter, overnight, CREF/GAPDH counter-screens; run 2, dose range 1, at 100 µM (top of the series).
Assay [4] in a line: Brca1-Bard1 BiLC signal decrease – luminescence, single concentration, counter-screen for Mdm2/MdmX interaction inhibitor project, confirmation (AID 504668). The following applies: Brca1/Bard1 bimolecular luciferase complementation counterscreen, at 8 µM, stronger effect = higher value.
For assay [5], the target named is Tumor necrosis factor receptor superfamily member 10B (Homo sapiens) (UniProt O14763). Kind of assay: viability loss of caspase-8 NB7 cells with TRAIL – with/without TRAIL, luminescence panel, confirmation (AID 651596; in the data active means activity above about 50%). The following applies: NB7 neuroblastoma + caspase-8, TRAIL sensitization, NB7 Caspase-8, with TRAIL, mean of runs, at 10 µM, stronger effect = higher value.
Sequence of Tumor necrosis factor receptor superfamily member 10B (Homo sapiens) (O14763 whole entry, looked up): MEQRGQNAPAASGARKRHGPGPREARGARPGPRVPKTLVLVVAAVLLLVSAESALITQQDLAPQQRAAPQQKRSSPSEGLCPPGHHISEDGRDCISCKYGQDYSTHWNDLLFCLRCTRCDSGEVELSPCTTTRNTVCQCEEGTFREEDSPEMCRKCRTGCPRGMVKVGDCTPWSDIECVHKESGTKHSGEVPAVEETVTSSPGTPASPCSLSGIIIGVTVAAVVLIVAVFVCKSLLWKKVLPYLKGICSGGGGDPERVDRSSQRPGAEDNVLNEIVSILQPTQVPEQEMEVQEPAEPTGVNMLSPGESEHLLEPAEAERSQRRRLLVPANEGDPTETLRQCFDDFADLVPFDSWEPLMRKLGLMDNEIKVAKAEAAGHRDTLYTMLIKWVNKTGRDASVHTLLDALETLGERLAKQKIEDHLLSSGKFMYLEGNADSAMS

Assay in assay [6]: as above
The following applies: NB7 neuroblastoma + caspase-8, without TRAIL, NB7 Caspase-8, without TRAIL, mean of runs, at 10 µM.

In assay [7] the target is Tumor necrosis factor receptor superfamily member 10B (Homo sapiens) (UniProt O14763). Kind of assay: compound enhancement of TRAIL-induced cell killing – NB7 cells plus caspase-8, luminescence, panel, dose response (AID 652002). The note with it: NB7 neuroblastoma +caspase-8, TRAIL sensitization, luminescence viability, NB7+Caspase-8, with TRAIL, run 1; at 12.5 µM (top of the series).

Assay [8] shares this target. Described as above. The following applies: NB7 neuroblastoma +caspase-8, TRAIL sensitization, luminescence viability, NB7+Caspase-8, with TRAIL, run 2; at 12.5 µM (top of the series).
Assay in assay [9]: as above
The note with it: NB7 neuroblastoma +caspase-8, no TRAIL, compound-alone cytotoxicity counter-screen, luminescence viability, NB7+Caspase-8, run 1; at 12.5 µM (top of the series).

Assay in assay [10]: as above
The note with it: NB7 neuroblastoma +caspase-8, no TRAIL, compound-alone cytotoxicity counter-screen, luminescence viability, NB7+Caspase-8, run 2; at 12.5 µM (top of the series).

The nature of assay [11]: inhibition of PEG-3 promoter luciferase signal – cell-based, HeLa, luciferase reporter, single concentration, confirmation (AID 602417;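 active means at 20 µM dose, 40% or more inhibition averaged across four replicates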). The note with it: HeLa PEG-Prom luciferase reporter, luminescence, overnight; at 20 µM; stronger effect = higher value.
A short description of assay [12]: NF-kB reporter suppression in CF airway cells – cell-based, GFP fluorescence, single concentration, confirmation (AID 602472; in the data active means inhibition above about 40%;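 further: stimulus PAF is a Pseudomonas aeruginosa filtrate and not platelet activating factor; plate controls were DMSO wells with stimulus for no effect and unstimulated DMSO wells for full effect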). The note with it: KKLEB CF airway cells, PAF-induced NF-kB-GFP fluorescence, overnight; at 5 µM; stronger effect = higher value.
Assay [13] is described as follows: HIF-2a driven luciferase blockers, single dose – luminescence, 786-0 RCC cells, confirmation (AID 651580;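 active means mean inhibition across four replicates of at least 40 percent at the single tested concentration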). The following applies: HIF-2a luciferase reporter luminescence, overnight, at 18.8 µM, stronger effect = higher value.
A short description of assay [14]: HIF-1a luciferase reporter signal reduction – MiaPaCa-2 cells, single concentration, counter-screen for HIF-2a inhibitor project, confirmation (AID 651589;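 active means mean inhibition of the reporter signal across four replicates at the single tested dose of 50% or more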). The note with it: MiaPaCa-2 HIF-1a luciferase reporter, desferoxamine, overnight; at 18.8 µM; stronger effect = higher value.
Assay [15] concerns Rat fibroblasts (CREF). As to the kind of experiment: inhibition of PEG-3 promoter-driven reporter – cell-based, HeLa, luciferase, CREF/GAPDH counter-screen panel, dose response (AID 624167). The note with it: CREF/GAPDH counter-screens; run 1, dose range 1, at 100 µM (top of the series).
For assay [16], the system named is Rat fibroblasts (CREF). The assay is described as above. The note with it: CREF/GAPDH counter-screens; run 2, dose range 1, at 100 µM (top of the series).
Assay [17] can be described thus: NFkB reporter suppression in cystic fibrosis bronchial cells – cell-based, uHTS hits, panel, cytotoxicity readout, dose response (AID 624344). The note with it: CF bronchial epithelial cells, PAF-induced NFkB reporter inhibition, with PAF, run 1; at 79 µM (top of the series).
Assay in assay [18]: as above
The following applies: CF bronchial epithelial cells, PAF-induced NFkB reporter inhibition, with PAF, run 2; at 79 µM (top of the series).

The other results are listed elsewhere or left out. Calls of active or inactive are those of the source. Unless noted, how the calls were made is not given here.

Sequence of Carboxy-terminal domain RNA polymerase II polypeptide A small phosphatase 1 (Homo sapiens) (Q9GZU7 76-261 limits assumed): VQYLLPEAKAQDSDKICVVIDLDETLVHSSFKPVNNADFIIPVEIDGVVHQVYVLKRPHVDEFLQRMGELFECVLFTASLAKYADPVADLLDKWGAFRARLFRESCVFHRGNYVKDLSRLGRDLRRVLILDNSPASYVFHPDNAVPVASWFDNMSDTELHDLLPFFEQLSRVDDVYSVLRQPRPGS

With `COc1ccccc1N=C1SCCCN1C`, the thermal shift relative to vanadate control in [1] is -0.51% (inactive).

`O=C1NC(=S)N(c2ccccc2F)C(=O)/C1=C\c1cccs1`: the inhibition in the assay with PEG-3 [2] came to 102%; with PEG-3 [3], 99%.

`C[C@]12CC[C@H](O)C[C@H]1CC[C@@H]1[C@@H]2C[C@@H](O)[C@]2(C)[C@@H](C3=CC(=O)OC3)CC[C@]12O`: in assay [4], the inhibition is 34% (active). Further, the values for the activity in [5] and in assay [6] were 86.5% and 85.4%, respectively.

On to `CCOC(=O)c1cccc(-[n+]2c(-c3ccccc3)cc(-c3ccccc3)cc2-c2ccccc2)c1`, for which the inhibition in assay [4] is 33.2% (active). Besides, the activity amounted to 49.7% in [5] and 44% in assay [6]. The activity, % sensitization in [7] was determined as 6.7%; in assay [8] it was 9.91%; in assay [9], 9.79%; in [10], 5.11%.

For the molecule `O=C1NC(=O)N(Cc2ccc(F)cc2)C(=O)/C1=C\C=C\c1ccco1`, the results for the inhibition with PEG-3 [2] and in the assay with PEG-3 [3] were 98.2% and 99.4%, respectively.

On to `O=Cc1cn(Cc2ccc(Br)cc2)c2ccccc12`, for which the inhibition with PEG-3 [2] was 41.6%; in the assay with PEG-3 [3], 72.9%.

`O=c1c2ccccc2nc(CSc2ncnc3nc[nH]c23)n1-c1ccc(Cl)c(Cl)c1`: the inhibition in the assay with PEG-3 [2] was -43.1%; in the assay with PEG-3 [3], 33.8%.

As for `CNCC(O)c1cc(OCc2ccccc2)c(OCc2ccccc2)cc1F` (centres undefined), the inhibition with PEG-3 [2] and with PEG-3 [3] was 102% each time.

Turning to `CCn1nc(-c2ccccc2)nc2c(=O)n(C)c(=O)nc1-2`, the inhibition in [4] was 23.3% (active).

On to `O=Cc1cn(Cc2ccc(F)cc2)c2ccccc12`, for which the inhibition with PEG-3 [2] worked out at 26.6%; with PEG-3 [3], 60.7%.

With `CC(C)(C)n1nnnc1C(CCc1ccccc1)N1CCC(n2c(=O)[nH]c3ccccc32)CC1` (centres undefined), the inhibition in the assay with PEG-3 [2] is 86.4%; with PEG-3 [3] it was 92.6%.

As to `N#Cc1ccc(Cn2cc(C=O)c3ccccc32)cc1`, the inhibition with PEG-3 [2] was 90.2%; with PEG-3 [3], 42.5%.

Take `CC1(C)Cc2c(C#N)c(N3CCNCC3)nc(-c3ccco3)c2CS1`: the inhibition in [11] was 68.9% (active); with PEG-3 [2], 101%; with PEG-3 [3] it was 101%.

With `O=C(O)CCn1cc(C=C2C(=O)NC(=S)NC2=O)c(-c2cccc(Br)c2)n1`, the thermal shift relative to vanadate control in [1] is -19.9% (inactive).

Take `COc1ccc(-n2nnnc2C(C2CC2)N2CCC(n3c(=O)[nH]c4ccccc43)CC2)cc1` (centres undefined): the inhibition in the assay with PEG-3 [2] was determined as 93.8%; in the assay with PEG-3 [3] it was 95.7%.

With `O=c1[nH]c(=O)n(CCc2ccc(F)cc2)c(O)c1/C=N/N1CCCCC1`, the thermal shift relative to vanadate control in [1] was -3.71% (inactive).

With `O=[N+]([O-])c1ccc(NC2CCN(Cc3ccccc3)CC2)c2ccncc12`, the inhibition with PEG-3 [2] amounted to 102%; with PEG-3 [3], 99%.

For the molecule `Brc1ccc(-[n+]2c(-c3ccccc3)cc(-c3ccccc3)cc2-c2ccccc2)cc1`, the inhibition in assay [4] was 24.1% (active). For the same molecule, the figures for the activity in [5] and in [6] were 73% and 63%, respectively.

Consider `CC(=CCOc1ccc2ccc(=O)oc2c1)C1=CC(=O)C(C)(C)O1`, for which the figures for the inhibition in assay [12], in assay [13] and in [14] were -46% (inactive), 44.2% (active) and 90.3% (active), respectively.

Consider `O=Cc1cn(Cc2ccc(F)cc2Cl)c2ccccc12`, for which the inhibition in assay [4] was 35.1% (active).

Turning to `Cc1ccc(S(=O)(=O)c2nc(-c3ccccc3Cl)oc2N(C)C2CCN(C)CC2)cc1`, the inhibition in the assay with PEG-3 [2] turned out to be 99.3%; with PEG-3 [3] it was 101%.

As for `Brc1ccc2c(c1)C(OC1CN3CCC1CC3)c1ccccc1CS2` (centres undefined), the inhibition in assay [4] is 33.8% (active).

Turning to `O=C1NC(=S)NC(=O)C1=Cc1cccn1-c1ccc(O)cc1`, the inhibition with PEG-3 [2] was found to be 100%; with PEG-3 [3], 101%.

With `CC[C@@H](O)C[C@H]1CCC[C@@]2(C[C@@H]3OC(=O)/C=C/[C@@](C)(O)[C@@H](O)[C@H](C)[C@@H](O)[C@H](OC4CCC(N(C)C)C(C)O4)[C@@H](O)[C@](C)(O)CCCCC/C=C/[C@@H]4CC(C)(C)O[C@@]4(O)C[C@H](O2)[C@H]3C)O1` (some centres undefined), the inhibition with PEG-3 [2] and with PEG-3 [3] was 98.9% each time.

In the case of `COc1ccc(C(c2nnnn2-c2c(C)cccc2C)N2CCC(n3c(=O)[nH]c4ccccc43)CC2)cc1` (centres undefined), the inhibition in the assay with PEG-3 [2] worked out at 63.7%; with PEG-3 [3] it was 63.1%.

Consider `CC[n+]1c(-c2ccccc2)c2cc(N)ccc2c2ccc(N)cc21`, for which the inhibition in the assay with PEG-3 [2] and with PEG-3 [3] was 102% throughout.

As to `NC(N)=N/N=C/c1ccc(N(c2ccccc2)c2ccccc2)cc1`, in [4], the inhibition was 29.9% (active). The activity in assay [5] worked out at 75.5%; in assay [6], 97.2%.

As for `Cc1cccc(C)c1-n1nnnc1C(c1ccccc1OC(F)(F)F)N1CCC(n2c(=O)[nH]c3ccccc32)CC1` (centres undefined), the inhibition with PEG-3 [2] is 49.4%; with PEG-3 [3], 42%.

As for `Cc1ccc(-c2cc(-c3ccc(C)cc3)[n+](-c3ccccc3)c(-c3ccc(C)cc3)c2)cc1`, the values for the inhibition with PEG-3 [2] and with PEG-3 [3] were 101% and 102%, respectively.

Take `O=C1NC(=O)N(Cc2ccccc2)C(=O)/C1=C\C=C\c1ccco1`: the inhibition with PEG-3 [2] worked out at 94.5%; with PEG-3 [3], 98.5%.

With `C[C@@H]1C[C@@H]([C@H](O)CC2CC(=O)NC(=O)C2)C(=O)[C@@H](C)C1`, the inhibition with PEG-3 [2] came out at 98%; in the assay with PEG-3 [3], 101%; in the assay with Rat fibroblasts (CREF) [15], 62.3%; with Rat fibroblasts (CREF) [16], 58.2%; in assay [17], 106%; in assay [18], 116%.

Take `Cc1c(C(=O)N2CCC3(CC2)OCCO3)sc2ncnc(N3CCN(c4ccccn4)CC3)c12`: the inhibition was 97.5% in the assay with PEG-3 [2] and 102% in the assay with PEG-3 [3].

For `Cn1cccc1/C=C1/C(=O)NC(=S)N(Cc2ccc(F)cc2)C1=O`, the inhibition in the assay with PEG-3 [2] is 101%; with PEG-3 [3], 100%.

The values are drawn from PubChem BioAssay.
